Screening data as filed in PubChem BioAssay.
TTR transcr act: activators of transthyretin transcription; SH-SY5Y TTR promoter Gaussia luciferase, luminescence; 100% = recombinant luciferase protein wells; activation, % at 16.7 µM; hit rate 1.3% among 92,000;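 active = activation above the mean of all tested compounds plus 3 SD, cut at about 9.5% in these data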;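 note: cells exposed to compounds for one day before reading; 0% = median of all test compound wells on the plate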
HuH7 TTR inh: HuH7 TTR transcription inhibition, counter-screen. shares compounds with TTR transcr act. HuH7 TTR promoter-Gaussia luciferase reporter, luminescence. inhibition, % at 16.7 µM. hit rate 4% among 1,100. AID 1117279;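 active = average inhibition above the solvent-only control wells' mean plus 3 SD, cut at about 15% in these data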;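 note: 0% = cells with DMSO only and 100% = cells with inhibitor control FD; inhibitors lower well luminescence so higher value means more inhibition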
TTR up confirm: confirmation of human transthyretin transcription activators; shares compounds with TTR transcr act; 1,100 tested, under 10 active; activation, % at 16.7 µM; SHSY5Y TTR promoter Gaussia luciferase, luminescence; 100% = purified Lucia enzyme wells, no cells;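 active = mean activation above a set limit taken from the earlier primary screen, cut at about 11% in these data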;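 note: 0% = DMSO-treated cells and 100% = recombinant Lucia luciferase without cells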
The depositor's hits bear a star. Only a selection was taken, and hits are over-represented in it overall.

SMILES | TTR transcr act | others
COCCN(CC(=O)Nc1cccc(C)c1C)C(=O)c1ccc(S(=O)(=O)N2CCOCC2)cc1 | 9.8* | HuH7 TTR inh=-11.5;TTR up confirm=0.7
O=[N+]([O-])c1ccc(NC(=S)N2CCN(c3ccc(F)cc3)CC2)cc1 | -2.5
O=C(NCCN1CCOCC1)c1c[nH]c2ccc(S(=O)(=O)N3CCOCC3)cc2c1=O | 0.0
O=C(NCC(c1ccco1)N1CCCC1)c1ccc(-n2cccn2)cc1 (stereo not given) | -0.9
CN(C)c1ccc(C(C(=O)NC2CCCCC2)N(Cc2ccco2)C(=O)c2snc(C(N)=O)c2N)cc1 (stereo not given) | 11.5* | HuH7 TTR inh=7.3;TTR up confirm=-1.1
CCCc1c(C(=O)NNc2ccccc2OC)cnn1-c1ccccc1 | 12.4* | HuH7 TTR inh=-9.2;TTR up confirm=0.3
O=C(NCCc1csc(-c2cccnc2)n1)c1ccccc1Br | 18.1* | HuH7 TTR inh=-17.1;TTR up confirm=0.7
Cc1ccc(-c2noc(CNC(=O)COc3ccccc3C)n2)cc1 | -0.3
COCCCNCCCCOc1ccc(OCc2ccccc2)cc1 | 34.1* | HuH7 TTR inh=-10.6;TTR up confirm=0.1
COc1cc(CN2CCC(C(=O)NC3CCCC3)CC2)cc(OC)c1O | -0.5
COc1ccc(-n2nc(C(=O)NCC(=O)NCc3ccco3)c3ccccc3c2=O)cc1 | 0.4
CC(=O)Nc1c(-c2ccc(F)cc2)nc2ncccn12 | 1.4
COC(=O)[C@]12C[C@H](CC(=O)NCc3ccc(C)o3)C(=O)N(CCc3ccc(OC)c(OC)c3)C1=C[C@H](C(C)(C)C)O[C@@H]2C | -0.9
C=CCSC1=Nc2cc(OC)c(OC)cc2C2=NC(=O)CN12 | 31.3* | HuH7 TTR inh=14.0;TTR up confirm=-0.7
CC(=O)Nc1nnc(CSCc2ccccc2F)s1 | 0.9
CS(=O)(=O)c1nc(-c2ccc(Br)cc2)cs1 | 0.1
Cc1ccc(C(=O)N2CCCC(N3CCN(c4cccc(C(F)(F)F)c4)CC3)C2)s1 (stereo not given) | -0.3
CCOc1cc(C(=O)NC(C)CC)cc(OCC)c1OCC (stereo not given) | -3.3
CCOC(=O)CCCCCCCCC(=O)Nc1ccc(-n2[nH]c(=O)cc2C)cc1 | 2.3
S=c1nc(-c2ccccc2)n(CCN2CCOCC2)c2c1CCCC2 | -1.0
CN(C)S(=O)(=O)c1cc(NC(=O)CSc2cccc[n+]2[O-])ccc1Cl | 0.9
O=S(=O)(Cc1cc(-c2ccc(Cl)cc2)no1)c1ccccc1 | 12.2* | HuH7 TTR inh=-20.9;TTR up confirm=0.4
CCOC(=O)c1sc(N(Cc2ccccc2)C(=O)CCl)nc1C | -1.3
CC(C)=CCN1CCN(Cc2cccn2-c2ccccn2)CC1CCO (stereo not given) | 1.1
OCc1nc2ccccc2n1CC(O)Cn1ccc2ccccc21 (stereo not given) | -4.6
SMILES | TTR transcr act | others
CSCC(=O)Nc1cc(C)on1 | 7.8
COC(=O)c1ccc[n+](CC(=O)Nc2ccc(OC(F)F)cc2)c1 | 6.6
CC(C)N1CCc2c(sc(NC(=O)C(F)(F)F)c2-c2nc3ccccc3s2)C1 | -0.1
CCSc1ccc([C@@H]2[C@H]3C(=O)N(C)C(=O)[C@H]3[C@]3(C(=O)OC)CCCCN23)cc1 | -1.1
CCOC(=O)[C@@H]1CSCCS(=O)(=O)N1Cc1ccc(C(F)(F)F)cc1 | -1.1
Cc1nn2cc(-c3cccc(Cl)c3)cnc2c1Cl | -0.9
COc1ccc(NC(=O)c2ccccc2SC)cc1OC | 11.8* | HuH7 TTR inh=-7.4;TTR up confirm=0.5
CCOc1cc(C(=O)NCCCNC(=O)c2cc(OCC)c(OCC)c(OCC)c2)cc(OCC)c1OCC | 11.9* | HuH7 TTR inh=-28.6;TTR up confirm=-0.4
Cc1ccccc1C(=O)n1ccc2ccc(-c3ccc4ccn(Cc5ccccc5)c4c3)cc21 | 0.8
CCCCC(=O)Nc1ccc(NC(=O)CCCC)nc1 | -0.4
Cc1nc(C)n(C(Oc2ccc(Cl)cc2Cl)C(=O)C(C)(C)C)n1 (stereo not given) | -0.5
CCOc1ccc(CC(=O)NNC(=S)NC)cc1Br | -1.2
N#C/C(=C(/O)c1ccc2c(c1)OCO2)c1nc2cc(C(F)(F)F)ccc2s1 | 2.1
CC(C)CCN1C(=O)COc2ccccc2C1c1nnnn1-c1ccc2c(c1)OCCO2 (stereo not given) | 2.5
c1ccc(CNC23CC4CC(CC(C4)C2)C3)nc1 | -0.7
Cc1cc(C)cc(NC(=O)CSc2nc(CSc3ccc(Cl)cc3)cc(=O)[nH]2)c1 | 0.0
Cc1ccccc1CN1CCCCC(NC(=O)c2ccc(F)cc2F)C1=O (stereo not given) | -0.6
Cc1ccc(C(=O)Nc2c(N)nc(SCC(=O)Nc3cc(C)on3)[nH]c2=O)cc1 | 0.1
CNC[C@@H]1Oc2cc(Br)ccc2S(=O)(=O)N([C@@H](C)CO)C[C@H]1C | -0.2
O=C(Nc1c(-c2ccc(F)cc2)nc2ncccn12)C1CC1 | -0.6
COc1ccc(C(=O)c2[nH]c(N)c(C(=O)c3ccccc3)c2-c2ccc(OC)c(OC)c2)cc1 | -0.8
CC(C)CCNC(=O)c1ccc(Cl)c(NC(=O)Cc2ccccc2)c1 | 0.1
O=C(NC1CCCC1)C1c2ccccc2C(=O)N1CCCN1CCOCC1 (stereo not given) | 1.1
CS(=O)(=O)N1CCC(C(=O)Nc2cccc(C(F)(F)F)c2)CC1 | -0.2
O=C(CNC(=O)c1ccccc1)NCC(c1ccco1)N1CCCC1 (stereo not given) | 13.3* | HuH7 TTR inh=-12.2;TTR up confirm=1.0
SMILES | TTR transcr act | others
NC(CCc1ccccc1)c1csc(Nc2cnccn2)n1 (stereo not given) | -2.1
CCC(c1nnnn1Cc1ccco1)N(Cc1cc2cc(C)cc(C)c2[nH]c1=O)CC1CCCO1 (stereo not given) | 18.3* | HuH7 TTR inh=13.7;TTR up confirm=-0.3
O=C(CNC(=O)c1ccc2ccccc2c1)NC1CCCCC1 | -1.6
CCCNC(=O)Cn1c(-c2ccc(F)cc2)cc(C(=O)OCC)c1C | 0.8
Cn1cnnc1SCC(=O)Nc1ccc(Oc2ccccc2)cc1 | -0.4
CCOc1ccccc1N1CCN(C(=O)c2cn(CC3CCCCC3)nn2)CC1 | -4.2
CC1=C(C(=O)N(C(C)C)C(C)C)CC(CC(=O)NC2CCCCC2)C(=O)N1CCC1=CCCCC1 (stereo not given) | -1.9
C=C(C)[C@@H](O)COc1c2ccoc2cc2oc(=O)ccc12 | 10.4* | HuH7 TTR inh=-5.9;TTR up confirm=0.1
Cc1ccc(C(=O)OCC(=O)NCc2cccs2)cc1 | 11.2* | HuH7 TTR inh=-5.9;TTR up confirm=0.2
CCCOCC(O)CC(Cc1ccccc1)C(=O)NN (stereo not given) | 1.1
N#CCCN(Cc1cccnc1)C(=S)NC1CC2C=CC1C2 (stereo not given) | 10.3* | HuH7 TTR inh=-8.8;TTR up confirm=0.9
CC(=O)Nc1sc2c(c1-c1nc3ccccc3s1)CCOC2 | -0.7
CC(=O)c1cccc(OCc2cc(C(=O)N3CCC(N4CCCCC4)CC3)no2)c1 | 0.6
CC(C)Cc1cc(C(=O)NCCCN2CCOCC2)no1 | 11.2* | HuH7 TTR inh=1.9;TTR up confirm=-1.1
CC(C)(C)NC(=O)CSc1nnc(-c2ccncc2)n1Cc1ccccc1 | -1.1
NS(=O)(=O)c1cccc(NC(=O)COC(=O)CN2C(=O)c3ccccc3C2=O)c1 | 0.8
O=C(Cc1cccc(NC(=O)C2CCCN(C(=O)C3CC3)C2)c1)Nc1ccc(C(=O)N2CCCCC2)cc1 (stereo not given) | 0.8
CCn1c(C)nc2cc(C(=O)NN=Cc3ccc([N+](=O)[O-])cc3)ccc21 | -2.2
CCC(C)[C@H](NC(=O)[C@@H]1CSC2c3ccccc3C(=O)N21)C(=O)NC1CCCC1 (stereo not given in full) | -1.4
